By inhibition is commonly meant the drop in the measured response relative to a control, in per cent.

The whole screen tested about 190,000 compounds, of which about 1,300 (0.68%) were called active. This excerpt belongs to a sample that is enriched for actives. A number with no mark means an inactive call. Rule as the data show it: active = inhibition above about 50%; inactive = the rest.

Chain of Mannose-6-phosphate isomerase (Homo sapiens) (P34949 whole entry, looked up): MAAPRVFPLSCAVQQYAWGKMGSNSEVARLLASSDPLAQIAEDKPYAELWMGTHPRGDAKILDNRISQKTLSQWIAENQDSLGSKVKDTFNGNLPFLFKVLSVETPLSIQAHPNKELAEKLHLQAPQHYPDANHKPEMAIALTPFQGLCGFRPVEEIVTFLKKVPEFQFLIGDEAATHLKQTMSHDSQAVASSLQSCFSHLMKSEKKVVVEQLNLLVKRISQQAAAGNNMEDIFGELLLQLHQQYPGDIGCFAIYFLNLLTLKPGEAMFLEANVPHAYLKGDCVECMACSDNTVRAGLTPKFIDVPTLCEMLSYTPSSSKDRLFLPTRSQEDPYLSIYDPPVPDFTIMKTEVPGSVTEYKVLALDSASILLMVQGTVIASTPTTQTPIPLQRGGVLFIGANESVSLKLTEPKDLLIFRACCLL

The test concerns the target Mannose-6-phosphate isomerase (Homo sapiens) (UniProt P34949). Nature of the test: human PMI inhibitors, high substrate, primary screen, biochemical, fluorescence intensity, high mannose 6-phosphate (AID 1220). As to conditions: recombinant PMI enzyme, coupled fluorescence intensity; at 20 µM; active compounds read high.
Turning to `Cc1ccc(NC(=O)C2CCCN2C(=O)NC2CCCCC2)cc1` (stereo not drawn), the inhibition is 7.7%.

As to `O=C(Nc1ccccc1NC(=O)C1CCCO1)c1ccco1` (stereo not drawn), the inhibition was 51.8% (active).

Regarding `CCOc1ccccc1NC(=O)c1ccc2nccnc2c1`, the inhibition is 14.2%.

`O=C(O)CCCCCNS(=O)(=O)c1cccc2c1C(=O)c1ccccc1C2=O`: the inhibition is 31.4%.

As to `Cn1c2c(c(=O)n(C)c1=O)C1(C(=O)Nc3ccccc31)C(C#N)=C(N)O2` (stereo not drawn), the inhibition was 47.4%.

Regarding `Cc1ccc(-n2[nH]c3c4c(ccc3c2=O)C(=O)c2ccccc2C4=O)cc1`, the inhibition was 13.1%.

On to `CCSc1nc2sc3c(c2c(=O)n1C1CCCCC1)CCN(C)C3`, for which the inhibition was -33.5%.

Consider `CC12CC(NC(=O)N1c1cccc(C(=O)N3CCN(c4ccccn4)CC3)c1)c1ccccc1O2` (stereo not drawn), for which the inhibition was -3.4%.

`CC(=O)c1cc2c(cc1N/C(=N/S(=O)(=O)c1ccc(C)cc1)c1ccc(Cl)cc1)OCO2`: the inhibition is 7.7%.

For `CCOC(=O)c1c(C)oc2c1c1c(c3ccccc32)OCN(Cc2cccnc2)C1`, the inhibition is 67.3% (active).

In the case of `Nc1c(C(=O)Nc2ccccc2F)sc2nc(-c3ccco3)ccc12`, the inhibition is 59.6% (active).

For `O=C1CCC2=C(CCCC2=O)N1`, the inhibition was 0.9%.

With `CC1SC(c2ccc(Cl)cc2)NC1=O` (stereo not drawn), the inhibition was 7.4%.

`Cc1onc(-c2ccccc2)c1C(=O)N1CCN(C(=O)c2ccco2)CC1`: the inhibition was 2%.

For the compound `CCNC(=O)/C(=C\C=C\c1ccccc1)NC(=O)c1ccc(Br)o1`, the inhibition is -11.4%.

As for `O=C(CN1CCOCC1)Nc1ccc2c(c1)OCO2`, the inhibition is 4.7%.

As for `COc1ccc(/C(O)=C2/C(=O)C(=O)N(CC3CCCO3)C2c2ccc(O)c(OC)c2)cc1` (stereo not drawn), the inhibition was 5.8%.

On to `COc1cc(CN2CCN(Cc3ccc(C)cc3)C(CCO)C2)ccc1O` (stereo not drawn), for which the inhibition was 14.3%.

Turning to `CCn1c(N)nc2c1c(=O)n(C)c(=O)n2C`, the inhibition was -1.8%.

For `COC(=O)CN(C)C(=O)CC1C(=O)NCCN1CC(C)(C)C` (stereo not drawn), the inhibition is 56.5% (active).

As for `O=c1c(-c2ccccc2)nc(-c2ccccc2)cn1O`, the inhibition is 3.4%.

Consider `O=C(NCC(F)(F)F)Nc1ccccn1`, for which the inhibition is -4.8%.

Regarding `CC(=O)c1cccc(N2C(=NC(=O)C(C)C)SC3CS(=O)(=O)CC32)c1` (stereo not drawn), the inhibition is 10.5%.

In the case of `COc1cc(/C=C(\C#N)c2nc3ccccc3n2C)cc(OC)c1O`, the inhibition is 57% (active).

As to `NC(=O)c1ccc(N2CCN(c3ccc(O)cc3)CC2)c([N+](=O)[O-])c1`, the inhibition is 55.2% (active).

For `Cc1cc2nc3c(=O)[nH]c(=O)[nH]c3nc2c([N+](=O)[O-])c1N`, the inhibition was 53.3% (active).

In the case of `Oc1c(Br)cc(Br)cc1C=Nc1ccc2c(c1)OCO2`, the inhibition was 48.6%.

On to `N#C/C(=C1/CCCCCN1)c1nnc2n1CCCCC2`, for which the inhibition is -3.4%.

Consider `NC(=O)C1CCN(C(=O)c2cc3n(n2)C(C(F)(F)F)CC(c2ccco2)N3)CC1` (stereo not drawn), for which the inhibition was 0.3%.

As for `COc1ccccc1N1CCN(Cc2cc(Br)c(O)c3ncccc23)CC1`, the inhibition is 43.7%.

With `O=c1c2c3c(sc2nc2n1CCCCC2)C(O)CCC3` (stereo not drawn), the inhibition is 8.9%.

Take `Nc1c(S(=O)(=O)c2ccccc2)c2nc3ccccc3nc2n1C1CC1`: the inhibition is 0.4%.

In the case of `CC1CC(C)CN(CC(=O)c2cccs2)C1` (stereo not drawn), the inhibition is -20.3%.

For the compound `COc1ccc2ccccc2c1C1CC(=O)N2CN(C3CCCCC3)CSC2=C1C#N` (stereo not drawn), the inhibition is 52.1% (active).

`COc1ccc(S(=O)(=O)NCCOc2ccccc2)cc1-n1cnnn1`: the inhibition was 7.4%.

In the case of `O=c1cc(Nc2ccc3c(c2)OCCO3)[nH]c(=O)n1-c1ccc(Cl)cc1`, the inhibition is 8%.

With `Cc1ccc(C(=O)OCC(=O)Nc2ccccc2C(F)(F)F)cc1S(=O)(=O)N1CCOCC1`, the inhibition is 3.2%.

In the case of `O=C(CCl)Nc1cc(S(=O)(=O)N2CCCCCC2)ccc1Cl`, the inhibition was 4.5%.

With `CCOc1ccc(N=C(C)c2ccccc2O)cc1`, the inhibition is 55.9% (active).

For the compound `C#CCOCCOCCOCCNc1nc(N2CCN(C(=O)[C@H]([C@@H](C)CC)n3cc(CCCCN)nn3)CC2)nc(N2CCN(C(=O)[C@H](C)n3cc(CCC(=O)O)nn3)CC2)n1`, the inhibition was -27.7%.

Regarding `CC1=CC(C)(C)Nc2ccc(C)cc21`, the inhibition is 40.8%.

Take `COC(=O)c1ccc(/C=N/NC(=S)NCCN2CCOCC2)cc1`: the inhibition is -1.5%.

For the compound `CC1=NOC(=O)/C1=C/c1ccc(-c2ccc(Cl)cc2)o1`, the inhibition was 13.4%.

Take `COCc1c(C(=O)N/N=C/c2cccc3ccccc23)nnn1-c1nonc1N`: the inhibition is -11.8%.

Consider `Cc1c(Cc2ccccc2)c(=O)oc2cc(O)cc(O)c12`, for which the inhibition was 58.5% (active).

For `Cc1cc2c3c(c1)C1(C(=O)N3C(C)(C)CC2C)C(C#N)=C(N)Oc2cc(O)ccc21` (stereo not drawn), the inhibition is 18.9%.

As for `Cc1cc(N=Cc2cc(Cl)ccc2O)no1`, the inhibition was 14.2%.

In the case of `COc1cc(C2C3=C(CCCC3=O)Nc3ccc4ncccc4c32)ccc1O` (stereo not drawn), the inhibition was 27.4%.

Take `Oc1c(Cl)cc(Cl)cc1/C=N/c1nccs1`: the inhibition is -2.8%.

Consider `NC(=O)c1ccccc1NC(=O)Nc1cccc2ccccc12`, for which the inhibition was 19%.

As to `Cn1c(=O)n(Cc2ccc(Cl)cc2)c(=O)c2c1nc1n2CCN1Cc1ccco1`, the inhibition is 7.4%.

With `Cc1nc2ccc(NC(=O)N3CCCCC3)cc2nc1C`, the inhibition is 21.5%.

Turning to `O=C(COc1ccccc1[N+](=O)[O-])NNC(=O)Nc1cccc2ccccc12`, the inhibition is 59.8% (active).

With `COc1cc(OC)cc(C(=O)N2CCCc3ccccc32)c1`, the inhibition is 12.7%.

Regarding `CCC(NC(=O)C1CCC1)c1ccc(C)cc1` (stereo not drawn), the inhibition was 3.8%.

With `COc1ccc(NC(C)C(=O)Nc2cc(C(F)(F)F)ccc2N2CCOCC2)c(OC)c1` (stereo not drawn), the inhibition was 24%.

As to `COc1ccc(NC(=S)Nc2ncccc2C)cc1OC`, the inhibition is 55.1% (active).

In the case of `CCN1C(=O)N(C)C2(c3ccccc3)N(C)C(=O)N(C)C12c1ccccc1` (stereo not drawn), the inhibition is 12.7%.

Take `CCSc1nnc(-c2ccccc2N)c(=O)[nH]1`: the inhibition was -2%.

In the case of `Cc1ccc(NCc2ccc(Cl)nc2)c(NCc2ccc(Cl)nc2)c1`, the inhibition was -88.3%.

As to `CCCCNC(=O)CSc1nc2ccccc2c(=O)n1C1CCCC1`, the inhibition was 0.1%.

As for `CN(C)CCCN(Cc1cc2cc3c(cc2[nH]c1=O)OCO3)C(=S)NCc1ccco1`, the inhibition is 30.6%.

With `COc1cc(C(=O)Oc2cccc(C)c2)cc(OC)c1OC`, the inhibition was 2.4%.

These data come from PubChem BioAssay AID1220 (Sanford-Burnham Center for Chemical Genomics, 2008).
